Source: PubChem
Shown are actives, neighbours in structure and some others; about 0.77% of the full set was active somewhere.
Mtb bLac sens: beta-lactam sensitization of Mtb H37Rv. actives 0.27% (n = 330,000). M. tuberculosis H37Rv growth with meropenem, percent inhibition. AID 434955. inhibition, % at 25 µM;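 note: growth measured after seven days incubation then overnight dye step; 0% = bacteria only wells and 100% = bacteria with antibiotic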
RecA intein inh: inhibitors of M. tuberculosis RecA intein splicing; inhibition, % (no concentration beside the values); cell-free RecA intein splicing, fluorescence; P9WHJ3; actives 0.75% (n = 290,000); in the data active = inhibition above about 30%;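 note: 0% = vehicle wells and 100% = reference inhibitor control wells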
Mtb hypoxia inh: reduces hypoxia-regulated biosensor signal in M. tuberculosis; M. tuberculosis hypoxia-regulated fluorescent reporter, fluorescence; fluorescence inhibition, % (test concentration not listed); actives 0.1% (n = 300,000); AID 1159583; in the data active = fluorescence inhibition mostly above about 23%, no sharp cut-off; inactive = mostly below about 17%
UGM FP inh: inhibitors of M. tuberculosis UDP-galactopyranose mutase. actives 0.06% (n = 320,000). inhibition, % at 10 µM. purified UGM, fluorescence polarization probe displacement. P9WIQ1; in the data active = inhibition above about 10%, passing the limit was not always enough
Rv3671c protease: inhibitors of M. tuberculosis serine protease Rv3671c; P9WHR9; inhibition, % at 5.96 µM; actives 0.048% (n = 320,000); AID 2606; in the data active = inhibition above about 38%;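 note: extracellular domain of Rv3671c used as enzyme; 0% = enzyme with DMSO and 100% = no enzyme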
GFP chromo cs: counter-screen GFP chromophore formation inhibition | cell-free GFP chromophore formation, fluorescence | EC50, µM | shares compounds with RecA intein inh | actives 83% (n = 2,100)
The depositor's hits bear a star; · = no result given. Unless noted, the rule behind the calls is not given here.

SMILES | Mtb bLac sens | RecA intein inh | Mtb hypoxia inh | UGM FP inh | Rv3671c protease | GFP chromo cs
O=C(Nc1ccccc1)C1=C(c2ccccc2)S(=O)(=O)CCS1(=O)=O | · | 94* | 1 | · | · | 1.5*
Cc1oc2c(c1C(=O)c1ccccc1)C(=O)C(=O)c1ccccc1-2 | 14 | 12 | · | 0 | -48 | ·
CC(=O)Nc1ccc(NC(=O)CSc2ncc(C(=O)Nc3ccc(Cl)cc3)c(=O)n2C)cc1 | -3 | 23 | 6 | 2 | 2 | ·
O=S(=O)(Nc1cccnc1)c1cccc(C(F)(F)F)c1 | 0 | -2 | 12 | 1 | -8 | ·
CC(C)CC1CN=C(Nc2ccccc2)N1CC1CCCCC1 (configuration not stated) | · | · | 0 | · | · | ·
COc1ccc(C2C=CCN(C(=O)CC(C)(C)C)CC(=O)N2Cc2ccc(F)cc2)cc1 (configuration not stated) | · | · | 11 | · | · | ·
C[C@@]12C(=O)N(Cc3ccco3)CC(=O)N1C1c3ccccc3OCC1C2c1ccccc1 (some centres not stated) | · | · | 0 | · | · | ·
O=[N+]([O-])c1cc([N+](=O)[O-])c2c(=Nc3ccccc3)n(-c3ccccc3)n(O)c2c1 | 100 | 74* | 23 | 0 | 12 | 4.1*
C=C(C)C(=O)N1CC2(CC(c3cccc(NC(=O)C=CC)c3)=NO2)CC1C(N)=O (configuration not stated) | · | · | 11 | · | · | ·
C#CCOCCOCCOCCNc1nc(N2CCN(C(=O)C(CCC(=O)O)n3cc(C(N)CO)nn3)CC2)nc(N2CCN(C(=O)C(CCC(=O)O)n3cc(C(N)CC(C)C)nn3)CC2)n1 (configuration not stated) | · | · | 1 | · | · | ·
CC(=O)n1cc(N(C(=O)CCl)c2ccc(Cl)cc2)c2ccccc21 | 99 | 59* | 20 | -1 | 2 | 1.3*
CN(C)c1ccc(C=C2C(=O)NC(=O)N(CCc3ccc(F)cc3)C2=O)cc1 | · | · | -2 | · | · | ·
CCOc1cc(CNc2ccc3cn[nH]c3c2)ccc1OC | 82 | 77* | -2 | -1 | -18 | 12*
CCSc1cc(C2C(C#N)=C(N)Oc3n[nH]c(C)c32)c(C)o1 (configuration not stated) | -1 | 77* | · | -2 | 8 | 15*
CC(=O)Nc1ccc(NC(=O)c2nc(S(=O)(=O)Cc3cccc(C)c3)ncc2Cl)cc1 | 2 | 31* | · | -3 | 0 | 20*
O=C(C=CNNC(=O)c1cccc(Br)c1)c1ccccc1 | · | · | 2 | · | · | ·
COc1cccc(CN2CCSCC2)c1OC | -6 | -4 | -4 | 2 | 0 | ·
Cc1ccc(S(=O)(=O)N2C(c3ccc(C(C)C)cc3)CC=C(C(=O)O)C2c2cccc(Cl)c2)cc1 (configuration not stated) | · | · | 6 | · | · | ·
CC(=O)c1cccc(-c2ccc3c(=O)[nH]c(Nc4ccccc4)cc3c2)c1 | 2 | 94* | 6 | -2 | -119 | 8.6*
COc1cc(C2CC(c3cccs3)=NN2C(=O)CCl)ccc1OC(F)F (configuration not stated) | 98 | 80* | · | 1 | -4 | 1.8*
C=CCN1c2ccccc2[C@]23CC(C(=O)OC)N(C(=O)NC4CCCC4)C2=NC(C(=O)OC)=C(C(=O)OC)C13 (some centres not stated) | · | · | -9 | · | · | ·
O=C(CCl)N1CCN(S(=O)(=O)c2ccc3ccccc3c2)CC1 | 99 | 76* | 13 | 1 | 4 | 28*
CCOC(=O)CC1c2ccccc2S(=O)(=O)N1c1ccccc1 (configuration not stated) | · | · | 7 | · | · | ·
COC(=O)Cc1[nH]nc2c1C(c1c[nH]c3ccccc13)C(C#N)=C(N)O2 (configuration not stated) | 6 | 86* | 9 | 1 | -6 | >38
Cc1cc(=O)n(CCCc2ccccc2)[nH]1 | -12 | 92* | 13 | -2 | -58 | 8*
SMILES | Mtb bLac sens | RecA intein inh | Mtb hypoxia inh | UGM FP inh | Rv3671c protease | GFP chromo cs
c1ccc(-c2ccc(C3CCCN3)cc2)cc1 (configuration not stated) | 2 | 90* | 10 | 0 | -1 | >38
COc1cc(/C=C2\C(=O)N(c3ccc(S(N)(=O)=O)cc3)N=C2C)ccc1OC(=O)c1ccco1 | 93 | 93* | 8 | 0 | -118 | 20*
CCOc1cc(/C=N\NC(=O)OC(C)(C)C)ccc1OC(=O)c1ccco1 | -2 | 31* | · | 1 | 7 | >38
COc1ccc(NC(=S)Nc2ccc3nsnc3c2)cc1 | 3 | 40* | 9 | 1 | -129 | >38
CC(NC(=O)/C(C#N)=C/c1ccco1)c1ccccc1 (configuration not stated) | -6 | 2 | 2 | 1 | 2 | ·
N#CC1=C(N)Oc2n[nH]c(-c3cccs3)c2C1c1cccs1 (configuration not stated) | 6 | 79* | 14 | 0 | -7 | 11*
O=C1c2ccccc2OC2(C=Cc3ccccc3O2)N1Cc1ccccc1 (configuration not stated) | 39 | 32* | -1 | -2 | -2 | >38
CC(=O)c1cn(Cc2ccccc2F)c2ccccc12 | · | 1 | 0 | · | · | ·
CC1CCCN(C2=C(Cl)C(=O)N(c3cccc(Cl)c3)C2=O)C1 (configuration not stated) | 7 | 70* | -5 | 0 | -9 | 8.7*
CCCCCCCCOC(=O)c1c(CSC(=N)N)n(C)c2cc(Br)c(OC(C)=O)cc12 | 94 | 90* | · | -2 | 13 | 2.4*
CC1(C)Cc2ccccc2C(Nn2cnnc2)=N1 | -6 | 1 | 14 | 5 | 2 | ·
CCOC(=O)C1=C(C)OC(N)=C(C#N)C1c1cc(SCC)oc1C (configuration not stated) | -6 | 1 | 2 | -1 | -9 | ·
COC1(OC)C(/C=C/c2ccc(Cl)cc2)C(C#N)(C#N)C1(OC)OC (configuration not stated) | 22 | 73* | · | -3 | 0 | >38
N#CC1=C(N)Oc2n[nH]c(-c3cccs3)c2C1c1ccccc1C(=O)O (configuration not stated) | -6 | 76* | 4 | -1 | -19 | 12*
COc1ccccc1NC(=O)c1cc(-c2cc(OC)c(OC)c(OC)c2)nc2ccccc12 | 3 | -1 | 2 | -2 | -27 | ·
CCCC(=O)OCCNc1cc(SCCC(=O)OC)c2nonc2c1[N+](=O)[O-] | 99 | 39* | · | 1 | -9 | 18*
CCc1nc(SCC(=O)N2CCN(c3ccccc3)CC2)c2oc3ccccc3c2n1 | 3 | 32* | 14 | 1 | -11 | >38
CC(C)(C)OC(=O)CC1CC=CCC(CC(=O)NC(CO)Cc2ccccc2)C(=O)N2CCCC2COC1=O (configuration not stated) | · | · | -6 | · | · | ·
CCCc1[nH]nc2c1C(c1ccsc1)C(C#N)=C(N)O2 (configuration not stated) | -2 | 66* | 3 | 0 | 4 | 29*
O=c1nc(C=Cc2cccn2-c2ccc([N+](=O)[O-])cc2)cc(C(F)(F)F)[nH]1 | · | · | 11 | · | · | ·
